# Data from article PMC4336329 (PLoS ONE, 2015).
# The campaign covered roughly 310,000 compounds. About 14,000 (4.5%) showed an effect of 50% or more. The effect is printed as a negative number. Many of the other results were omitted from the sample, so strong results are more common in it than they were.
# Target: human ether-à-go-go-related gene (hERG) potassium channel (human, UniProt Q12809)
# Assay: primary screen, population patch clamp on CHO cells stably expressing hERG; higher = less effect of the substance
# 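Further: peak tail current of the secondary pulse compared with the same well before compound.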
# Chain of human ether-à-go-go-related gene (hERG) potassium channel (Q12809 whole entry, looked up): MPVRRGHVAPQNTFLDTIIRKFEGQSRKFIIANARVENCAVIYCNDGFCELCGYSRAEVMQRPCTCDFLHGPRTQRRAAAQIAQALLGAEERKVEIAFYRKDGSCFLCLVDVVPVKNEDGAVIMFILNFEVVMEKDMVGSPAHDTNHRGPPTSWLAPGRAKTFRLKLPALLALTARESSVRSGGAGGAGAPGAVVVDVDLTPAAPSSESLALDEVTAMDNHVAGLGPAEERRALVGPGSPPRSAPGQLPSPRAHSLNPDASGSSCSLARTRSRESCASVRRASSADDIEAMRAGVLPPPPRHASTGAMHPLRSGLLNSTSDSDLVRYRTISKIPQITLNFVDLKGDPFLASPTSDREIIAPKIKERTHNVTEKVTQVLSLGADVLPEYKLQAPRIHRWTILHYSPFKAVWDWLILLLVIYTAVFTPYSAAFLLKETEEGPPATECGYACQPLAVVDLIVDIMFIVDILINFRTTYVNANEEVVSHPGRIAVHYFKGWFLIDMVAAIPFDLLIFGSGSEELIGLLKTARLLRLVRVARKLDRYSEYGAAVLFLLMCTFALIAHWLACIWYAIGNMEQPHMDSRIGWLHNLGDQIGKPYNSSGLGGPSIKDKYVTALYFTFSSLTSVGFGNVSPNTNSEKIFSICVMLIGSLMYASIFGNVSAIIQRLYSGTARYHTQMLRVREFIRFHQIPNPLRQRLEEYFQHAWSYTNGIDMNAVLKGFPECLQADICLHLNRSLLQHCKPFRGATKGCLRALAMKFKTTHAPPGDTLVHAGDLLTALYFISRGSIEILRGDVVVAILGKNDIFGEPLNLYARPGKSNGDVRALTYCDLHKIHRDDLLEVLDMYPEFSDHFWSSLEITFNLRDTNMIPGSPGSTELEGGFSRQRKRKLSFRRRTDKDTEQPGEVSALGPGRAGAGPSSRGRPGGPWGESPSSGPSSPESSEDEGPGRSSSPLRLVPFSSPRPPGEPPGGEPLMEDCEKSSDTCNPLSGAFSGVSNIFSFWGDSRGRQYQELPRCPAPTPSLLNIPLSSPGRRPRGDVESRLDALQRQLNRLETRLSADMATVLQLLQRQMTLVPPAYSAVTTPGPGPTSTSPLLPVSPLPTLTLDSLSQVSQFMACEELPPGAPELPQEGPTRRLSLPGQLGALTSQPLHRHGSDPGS
row,SMILES,"hERG current change (%, negative = inhibition) at 10uM"
1,Cc1ccc(C)c(S(=O)(=O)NNC(=O)Nc2ccccc2Cl)c1,5.51%
2,COP(=O)(OC)C(Nc1ccccc1)c1ccccc1 (stereo not shown),11.4%
3,O=C(COC(=O)c1ccc(Br)o1)Nc1cccc(S(=O)(=O)N2CCCCCC2)c1,-14.9%
4,Cc1ccccc1NC(=O)C1CCN(C(=O)N2CCOc3ccccc32)CC1,-8.57%
5,COc1cc(NS(=O)(=O)c2ccc(NC(=O)C34CC5CC(CC(C5)C3)C4)cc2)ncn1,-4.59%
6,Cc1c(/C=N/NC(=O)CNc2ccccc2)c2ccccn2c1C(=O)c1ccncc1,0.0344%
7,O=C(CNC1CCCC1)Nc1ccc(S(=O)(=O)N2CCCCC2)cc1,-0.797%
8,COc1cccc(CN2CCC(n3nccc3NC(=O)C3CC3)CC2)c1,-44.7%
9,COc1ccc(C(CNC(=O)c2cccc(NS(=O)(=O)c3ccc(Br)cc3)c2)N(C)C)cc1 (stereo not shown),-61.5%
10,CCN(CC(=O)Nc1ccccc1OC)C(=O)c1cc(-c2ccccc2)nn1-c1ccccc1,-36.9%
11,Cc1ccc(NC(=O)COc2coc(CN3CCN(Cc4ccccc4)CC3)cc2=O)cc1,-73.3%
12,Cc1c(Cc2ccccc2)c(=O)oc2cc(OCC(=O)NCC(O)c3ccccc3)ccc12 (stereo not shown),28.7%
13,O=C(CSc1ccc(Cl)cc1)Nc1ccccc1N1CCN(C(=O)c2ccccc2)CC1,-14.9%
14,O=C(CNC(=S)N(CCCN1CCOCC1)Cc1cccs1)NCCN1CCOCC1,9.17%
15,Cl.O=C(NN1CCN(Cc2ccccc2Cl)CC1)c1ccc(Br)cc1,18.3%
16,COc1cccc(N2CCN(S(=O)(=O)c3cccc4cccnc34)CC2)c1,15.5%
17,O=C(O)C(=O)O.c1ccc(COc2ccc(OCCCN3CCCCC3)cc2)cc1,-78.3%
18,Cc1cccc(Nc2nc(N)nc(CN3CCN(c4ccc(F)cc4)CC3)n2)c1,-73.3%
19,COC(=O)c1cccc(NC(=O)c2ccc(OC)c(Cl)c2)c1,-65.3%
20,O=C(CN1CC=C(c2ccccc2)CC1)Nc1cc(Cl)ccc1Cl,-12.8%
21,Cn1c(SCC(N)=O)nnc1C1CCN(S(=O)(=O)c2ccccc2C(F)(F)F)CC1,13.3%
22,c1ccc(-n2nnnc2CN2CCOCC2)cc1,14.8%

row,SMILES,"hERG current change (%, negative = inhibition) at 10uM"
1,Cc1ccc(N/N=C/c2ccncc2)cc1.Cl,4.03%
2,COc1ccc(CN(C(=O)c2nsc(Cl)c2Cl)C(C(=O)NC2CCCC2)c2ccc(C)cc2)cc1 (stereo not shown),-12.4%
3,CCNC(=O)C(=O)Nc1ccc([N+](=O)[O-])cc1,2.37%
4,O.[I-].c1ccc2[nH]c(-c3cc[nH+]c4ccccc34)nc2c1,-12.6%
5,COc1cccc(NC(=O)C2CCN(Cc3cnn(-c4ccccc4)c3-n3cccc3)CC2)c1,-45.5%
6,C=CCn1c(SCC(=O)Nc2ccc(N3CCOCC3)cc2)nc2ccccc2c1=O,3.75%
7,Cc1nc2ccccc2nc1Nc1cccc(Cl)c1,9.24%
8,Cc1ccc(CC(=O)N2CCN(Cc3ccccc3)CC2)cc1,4.07%
9,COc1cc(CNCCc2c[nH]c3ccccc23)ccc1OCc1ccc(F)cc1.Cl,-48.4%
10,N/C(=N\OC(=O)/C=C/c1ccccc1)c1cccnc1,-5.4%
11,CCN1CCN(CCOc2ccccc2OCc2ccccc2)CC1.O=C(O)C(=O)O,-73.2%
12,CCN(CC)S(=O)(=O)c1ccc(N2CCOCC2)c(NC(=O)CNCCc2ccccc2)c1.O=C(O)C(=O)O,-63.8%
13,CCN(CC(=O)NCc1cccs1)S(=O)(=O)c1ccc([N+](=O)[O-])cc1,-68.2%
14,COc1ccc(NC(=O)CN2CCN(c3nc(-c4ccc(F)cc4)cs3)CC2)c(OC)c1,20.7%
15,CCN(C(=O)Cc1c(C(=O)O)n(C)c2ccccc12)c1cc(OC)ccc1OC,11.9%
16,Cc1cccc(Nc2nc(N)c([N+](=O)[O-])c(N3CCC(C)CC3)n2)c1,-15.7%
17,CCCc1cc(=O)[nH]c(SCC(=O)Nc2nc3ccc(OCC)cc3s2)n1,22.8%
18,Cn1c(=O)n(CCOc2ccc(Cl)cc2Cl)c2ccccc21,-2.26%
19,CC1(C(=O)OCc2cc(=O)n3cc(Br)ccc3n2)CC1(Cl)Cl (stereo not shown),-54.3%
20,CC(NS(=O)(=O)c1ccc(OCC(=O)Nc2cccc([N+](=O)[O-])c2)cc1)c1ccccc1 (stereo not shown),3.21%
21,N=c1c(C(=O)NC2CCCC2)cc2c(=O)n3ccccc3nc2n1CC1CCCO1 (stereo not shown),-83.7%
22,Cc1ccccc1CNC(=O)CCCn1ncn2c(cc3occc32)c1=O,-14.7%

row,SMILES,"hERG current change (%, negative = inhibition) at 10uM"
1,COc1cc(NC(=O)c2cc3ccccc3o2)c(OC)cc1Br,5.55%
2,COc1cc(NC(=O)COc2cccc(C)c2C)ccc1NC(=O)c1ccco1,13%
3,CCN(c1ccccc1)P(=O)(Nc1ccccc1)Nc1ccccc1,0.944%
4,CC(OC(=O)Cc1c[nH]c2ccccc12)C(=O)Nc1ccccc1F (stereo not shown),-11.7%
5,COc1cc(C(=O)NCc2nnc(SCC(=O)NCc3ccccc3)o2)cc(OC)c1OC,17.6%
6,NC(=O)c1ccsc1NC(=O)C1CCN(S(=O)(=O)c2cccs2)CC1,-52.4%
7,Cc1ccc(C2=NS(=O)(=O)N(C)C(C(=O)Nc3cc(C)n(CC(=O)N4CCCCC4)n3)=C2)cc1,10.3%
8,CCCCCn1c(SCCOCC)nc2c1c(=O)[nH]c(=O)n2C,-46.8%
9,CCO[C@@H]1OC(C(=O)NCc2nc3ccccc3[nH]2)=C[C@H](c2csc3ccccc23)[C@H]1CCCO,-34.1%
10,c1ccc(CNc2ncnc3c2oc2ccccc23)nc1,-1.56%
11,COc1cc2c(cc1OC)CN(C(=O)c1sc(-c3cnccn3)nc1C)CC2,0.572%
12,O=C(C(Cc1ccccc1)n1cccc1)N1CCN(C2CCCCC2)CC1 (stereo not shown),-56.6%
13,CC(=O)c1ccc(N2CCN(C(=O)c3ccco3)C(C)C2)c(F)c1 (stereo not shown),-49.9%
14,CC(C)(C)C1CCC(=NNC(=O)C2COc3ccccc3O2)CC1 (stereo not shown),0.995%
15,Cc1nnc(SCC(=O)Nc2nc(-c3ccccc3)cs2)n1N,2.68%
16,C=CCNC(=S)N1CCC(C(=O)c2ccc(F)cc2)CC1,-44.4%
17,COc1ccc(C(=O)/C=C/C(=O)N(Cc2ccccc2)C(C(=O)NC2CCCCC2)c2ccncc2)c(O)c1 (stereo not shown),-19.3%
18,c1ccc(CN2CCN(CCCNc3ccc4nnc(-c5ccccc5)n4n3)CC2)cc1,-59.7%
19,CN(Cc1nccn1C)C(=O)C1CCC(=O)N(Cc2cccc(C(F)(F)F)c2)C1 (stereo not shown),-9.93%
20,CC(=O)N1CCC(N2CCCC(C(=O)c3cccc(Cl)c3)C2)CC1 (stereo not shown),5.55%
21,Cl.O=C(NCCCN1CCOCC1)C(=O)c1c[nH]c2ccccc12,-3.03%
22,CC(=O)N[C@H]1C(O)O[C@H](CO)[C@@H](O)[C@@H]1O (stereo partly shown),9.71%

row,SMILES,"hERG current change (%, negative = inhibition) at 10uM"
1,O=C(O)CCCN1C(=O)c2ccc(Oc3cccc([N+](=O)[O-])c3)cc2C1=O,17.6%
2,C/C(=N\N1CCN(Cc2ccc(C)cc2)CC1)c1ccco1,-67.6%
3,COc1cccc(NC(=O)CC(c2ccc(OC(C)C)cc2)c2ccccc2OC)c1 (stereo not shown),1.26%
4,COc1nc(N=C(N)N)nc2c(C)cccc12,-2.93%
5,CCOC(=O)C1CCN(C(=O)COc2ccc(N(C)S(=O)(=O)c3ccc(OCC)cc3)cc2)CC1,-4.08%
6,COc1ccc(S(=O)(=O)N2CCOCC2)cc1NC(=O)COC(=O)C1CCC1,-6.23%
7,CCN(CC)C(=O)Cn1cc(S(=O)(=O)CC(=O)NCc2ccccc2)c2ccccc21,-11.6%
8,Cc1cccc(NC(=O)CCc2nnc3ccc(NCc4ccco4)nn23)n1,6.78%
9,C=CCn1cc(C(=O)OC)c(=O)c2cc(S(=O)(=O)N3CCC(C)CC3)ccc21,-39%
10,COc1ccc(CNC(=S)N/N=C(/C)c2ccccc2)cc1,-6.47%
11,COc1cccc(C(=O)NCCNC(=O)c2cnccn2)c1,19.5%
12,COc1ccc(C(=O)NNC(=O)CNC(=O)C2CCCCC2)cc1,14%
13,CCOc1ccccc1NC(=O)COC(=O)c1ccccc1SCC(=O)N1CCCC1,1.65%
14,Cc1cc(Cl)ccc1NC(=S)N1CCN(Cc2ccc3c(c2)OCO3)CC1,4.84%
15,O=C(c1ccc(NS(=O)(=O)c2ccccc2)cc1)N1CCCCCC1,-11.9%
16,COc1ccc(/C=C(\NC(=O)c2ccc([N+](=O)[O-])cc2)C(=O)N2CCOCC2)cc1,-75%
17,COCCn1c(-c2cccs2)csc1=Nc1cccnc1,-15.3%
18,CS(=O)(=O)c1cccc(NC(=O)C2CCCN2S(=O)(=O)c2ccc(F)cc2)c1 (stereo not shown),7.77%
19,COC(=O)CSc1nc2c(c(=O)n(C)c(=O)n2C)n1CCC(C)C,-5.54%
20,NS(=O)(=O)c1cccc(NC(=O)COC(=O)CCc2ccccc2)c1,17%
21,COc1ccccc1C(=O)NCc1ccc(-c2nc3ccccc3s2)cc1,-11%
22,Cc1c(OCC(=O)NC2CCN(Cc3ccccc3)CC2)ccc2c3c(c(=O)oc12)CCC3,-47.7%
